Laboratory results reported in the OligoGym collection.

target: RNPEPL1; test: pooled miR-30 sensor sort-seq; sequence = guide strand; conditions: shRNA
Note: reference of the scale not given here.

| Sequence | sensor-assay potency score (higher = more potent) |
| --- | --- |
| TAGTACACGAAGCAGTAGCCCT | -0.845 |
| TCTGTGTCTGCTTCAGCCTTGC | 0.0808 |
| TGGCAGGAAGACAATGTCGTAC | -1.01 |
| TACTTCTCCACATAGGCTCGGA | -0.423 |
| TTCTGCGGTCCACAGCTGGAAA | -1.5 |
| TCAGGATAGTAGTCGTTGCGGA | -0.665 |
| TTGTACTTCTCCACATAGGCTC | -0.15 |
| TTCTCGTAGGTGAACAGGTTCA | -0.738 |
| TACAAGAGACAGGCTGTCCTGT | 0.345 |
| TAGGTCTCGGTGGTGATACGGC | -0.874 |
| TGAACTTGTACTTCTCCACATA | -0.899 |
| TAGGTGAACAGGTTCATCAGGT | 0.726 |

target: ROBO3; test: as above; conditions: shRNA

| Sequence | sensor-assay potency score (higher = more potent) |
| --- | --- |
| TTGTCTTGAACTGGAGGTCATC | -1.28 |
| TTCAGCTGCCGCACTCTCCCGT | -0.447 |
| TTCATCTGGGTGGAGCACCCGC | -0.884 |
| TAGCACAGTACTTTGCTGGCTT | 0.438 |
| TTTCCTTTGGTCTCGCACTGGA | -0.00997 |
| TCTTAGCACAGTACTTTGCTGG | -0.938 |
| TTGGCCATTGTCTTGAACTGGA | -0.232 |
| TTCGTTGTAATATCTGTCGTCC | 0.714 |
| TTGGGCTTGCACCTTGATCTGG | -0.739 |
| TGTAGGTCCAACATTGTCCAGC | -0.683 |
| TTTATAAACAAGTCTCAGGTGG | -0.186 |
| TTGTAATATCTGTCGTCCGGGT | -0.931 |

target: ROCK2; test: as above; conditions: shRNA

| Sequence | sensor-assay potency score (higher = more potent) |
| --- | --- |
| TTCTGCTTCGAGCTGATCCTGG | -0.437 |
| TCTATTGTTAGATTCCAGCTGC | 0.544 |
| TTGAGAAATACTGTTCTGCTTC | 0.537 |
| TTTATCTGCTAGTCGTGCCTTT | 0.209 |
| TTTTCTGACATTTTTAGTGTGT | 0.278 |
| TAACTTGGCAGTCTCCAGCAGG | -1.05 |
| TTTTGCTGTATCTTCATTGAAG | -0.765 |
| TAGATGTCCATGTTTATCCAAG | -1.07 |
| TTTCTAACTGTCTTAATGCTGA | -0.42 |
| TATTTTTATCTGCTAGTCGTGC | -0.412 |
| TAAAGCATTGGTTTCATCCAGT | 0.0253 |

target: ROPN1; test: as above; conditions: shRNA

| Sequence | sensor-assay potency score (higher = more potent) |
| --- | --- |
| TTCCATGTAGTTTAGCATCCTG | -0.0226 |
| ATTCTGAAGTACAATCATCTCT | 0.029 |
| TCCACTTTGGCAATATACGTGT | -0.784 |
| TTCTGAAGTACAATCATCTCTG | 0.437 |
